Results taken from the supplement of paper PMC6607015.
Counter-ions that a name gives are not always drawn.

Experiments:
Conditions in all cases: compound concentration in added solution (µM; 5 µl added to 20 µl cells): 10; 18 h
A431 [1] = experiment: LBPA endosome anti-LBPA integrated intensity (sum per cell), Z-score; higher = more LBPA staining
Outline: (§1)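 HeLa MZ or A431 cells (3,500/well in 20 µl) were seeded onto 5 µl of 10 µM compound solution in duplicate 384-well imaging plates, incubated 18 h, then fixed in 4% PFA. Cells were stained with 6C4 anti-LBPA antibody, filipin, propidium iodide and CellTracker green, and four 20× images were taken per well. MetaXpress segmentation gave per-cell integrated LBPA or filipin intensity, either whole-cell or within LBPA endosomes. Values are Z-scores normalised in AcuityXpress.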

HeLa MZ [2] = experiment: as above
Outline: as §1

A431 [3] = experiment: whole-cell filipin (free cholesterol) integrated intensity, Z-score; higher = more cholesterol staining
Outline: as §1

HeLa MZ [4] = experiment: as above
Outline: as §1

A431 [5] = experiment: filipin (cholesterol) integrated intensity within LBPA endosomes, Z-score; higher = more cholesterol in LBPA endosomes
Outline: as §1

HeLa MZ [6] = experiment: as above
Outline: as §1

SMILES | LBPA endosome anti-LBPA integrated intensity (z-score) (A431 [1]) | LBPA endosome anti-LBPA integrated intensity (z-score) (HeLa MZ [2]) | whole-cell filipin (z-score) (A431 [3]) | whole-cell filipin (z-score) (HeLa MZ [4]) | filipin (z-score) (A431 [5]) | filipin (z-score) (HeLa MZ [6])
Cc1cnc(NC(=O)C2=C(O)c3ccccc3S(=O)(=O)N2C)s1 [Meloxicam] | -0.49 | 0.298 | -0.567 | -0.195 | -0.477 | -0.459
CC(C)OC(=O)C(C)(C)Oc1ccc(C(=O)c2ccc(Cl)cc2)cc1 [Fenofibrate] | -0.471 | -0.341 | -0.324 | -0.246 | -0.435 | -0.631
Cc1nccn1CC1CCc2c(c3ccccc3n2C)C1=O (stereo not drawn) [Ondansetron Hydrochloride] | 0.526 | 1.23 | -0.22 | 0.362 | -0.149 | 0.186
CN1CCCC(CC2c3ccccc3Sc3ccccc32)C1 (stereo not drawn) [Metixene hydrochloride] | 3.73 | 1.25 | 0.301 | -0.563 | 3.15 | 1.94
C[C@H](O)C(=O)Nc1c(I)c(C(=O)NC(CO)CO)c(I)c(C(=O)NC(CO)CO)c1I [Iopamidol] | -0.637 | -1.5 | -0.34 | -0.1 | -0.494 | -0.379
CN1CCCCC1CCN1c2ccccc2Sc2ccc([S+](C)[O-])cc21 (stereo not drawn) [Mesoridazine besylate] | 0.975 | 2.18 | 0.066 | 0.244 | 0.618 | 1.37
O=C(COc1ccc(Cl)cc1)N1CCN(Cc2ccc3c(c2)OCO3)CC1 [Fipexide hydrochloride] | -0.365 | 0.298 | -0.792 | -0.7 | -0.47 | -0.495
O=C(Nc1ccccc1)OCC(CN1CCCCC1)OC(=O)Nc1ccccc1 (stereo not drawn) [Diperodon hydrochloride] | 1.44 | 2.96 | 0.922 | -0.386 | 1.23 | 1.1
CN1[C@@H]2CC[C@H]1C[C@@H](OC(=O)c1c[nH]c3ccccc13)C2 [Tropisetron HCl] | -0.35 | 0.869 | -0.234 | -0.504 | -0.29 | 0.0878
CCN(CCCc1ccccc1)CCCc1ccccc1 [Alverine citrate salt] | 2.06 | 1.56 | 1.13 | -0.0321 | 1.44 | 0.403
O=P(O)(O)C(Cl)(Cl)P(=O)(O)O [Clodronate] | -0.576 | -0.865 | -0.177 | -0.446 | -0.541 | -0.434
CC(=O)[C@H]1CC[C@H]2[C@@H]3CCC4=CC(=O)CC[C@]4(C)[C@H]3CC[C@]12C [Progesterone] | 2.4 | 0.628 | 1.62 | 0.873 | 2.26 | 0.759
CCCC1O[C@@H]2C[C@H]3[C@@H]4CCC5=CC(=O)C=C[C@]5(C)[C@H]4[C@@H](O)C[C@]3(C)[C@]2(C(=O)CO)O1 (stereo partly drawn) [Budesonide] | -0.313 | -0.695 | 0.452 | 0.254 | -0.143 | 0.318
C=C1/C(=C\C=C2/CCC[C@]3(C)[C@@H]([C@H](C)/C=C/[C@@H](O)C4CC4)CC[C@@H]23)C[C@@H](O)C[C@@H]1O [Calcipotriene] | 0.563 | 1.43 | 0.734 | 0.316 | 0.659 | 0.179
CC(C)(C)NCC(O)COc1cccc2c1CC(O)C(O)C2 (stereo not drawn) [Nadolol] | -0.438 | 0.289 | -0.0909 | 0.44 | -0.44 | -0.157
c1ccc(C2CN3CCSC3=N2)cc1 (stereo not drawn) [Tetramisole hydrochloride] | -0.644 | 0.538 | -0.603 | -0.217 | -0.702 | -0.156
CC(C)NC(=N)NC(=N)Nc1ccc(Cl)cc1 [Proguanil hydrochloride] | -0.302 | 1.15 | -0.0125 | 0.372 | -0.375 | -0.0535
O=C(O[C@@H]1C[C@@H]2C[C@H]3C[C@H](C1)N2CC3=O)c1c[nH]c2ccccc12 [Dolasetron mesilate] | -0.534 | -0.27 | -0.669 | 0.0841 | -0.498 | -0.224
CC(C)[C@H](N)C(=O)OCCOCn1cnc2c(=O)nc(N)[nH]c21 [Valacyclovir hydrochloride] | -0.418 | 0.0601 | -0.723 | -0.237 | -0.459 | -0.357
CCC(=O)OCC(=O)[C@@]1(OC(=O)CC)[C@H](C)C[C@H]2[C@H]3[C@H]([C@@H](O)C[C@@]21C)[C@@]1(C)C=CC(=O)C=C1C[C@H]3Cl [Alclometasone dipropionate] | -0.24 | 0.1 | -0.316 | -0.125 | -0.325 | -0.277
Cc1oncc1C(=O)Nc1ccc(C(F)(F)F)cc1 [Leflunomide] | -0.572 | -0.48 | -0.143 | -0.573 | -0.693 | -0.555
CN(C)/N=N/c1[nH]cnc1C(N)=O [Dacarbazine] | -0.547 | -0.605 | -0.746 | -0.976 | -0.487 | -0.668
O=C1OCCN1/N=C/c1ccc([N+](=O)[O-])o1 [Furazolidone] | -0.473 | -0.0304 | -0.00282 | 0.522 | -0.483 | -0.65
C[C@H]1c2cccc(O)c2C(=O)C2=C(O)[C@]3(O)C(=O)C(C(N)=O)=C(O)[C@@H](N(C)C)[C@@H]3[C@@H](O)[C@@H]21 [Doxycycline hydrochloride] | -0.633 | -1.71 | -0.0102 | -0.552 | -0.531 | -0.743

SMILES | LBPA endosome anti-LBPA integrated intensity (z-score) (A431 [1]) | LBPA endosome anti-LBPA integrated intensity (z-score) (HeLa MZ [2]) | whole-cell filipin (z-score) (A431 [3]) | whole-cell filipin (z-score) (HeLa MZ [4]) | filipin (z-score) (A431 [5]) | filipin (z-score) (HeLa MZ [6])
CC(C)CC(=O)N[C@H](C(=O)N[C@H](C(=O)N[C@@H](CC(C)C)[C@@H](O)CC(=O)N[C@@H](C)C(=O)N[C@@H](CC(C)C)[C@@H](O)CC(=O)O)C(C)C)C(C)C [Pepstatin A] | -0.604 | -1.38 | -0.841 | -0.484 | -0.569 | -0.589
c1ccc(CNc2ncnc3nc[nH]c23)cc1 [Aminopurine, 6-benzyl] | -0.375 | -0.475 | -0.69 | -0.144 | -0.46 | -0.279
CCCC(C(=O)OCCN(CC)CC)(c1ccccc1)c1ccccc1 [Proadifen hydrochloride] | 2.78 | 2.82 | 2.1 | -0.192 | 2.21 | 1.12
C[C@]12CC[C@@H]3c4ccc(O)cc4CC[C@H]3[C@@H]1C[C@@H](O)[C@@H]2O [Estriol] | -0.219 | 0.135 | -0.24 | -0.552 | -0.367 | -0.397
CC(COc1ccccc1)N(CCCl)Cc1ccccc1 (stereo not drawn) [Phenoxybenzamine hydrochloride] | -0.295 | -0.519 | -0.105 | 0.141 | -0.396 | -0.505
CNCC(O)c1ccc(OC(=O)C(C)(C)C)c(OC(=O)C(C)(C)C)c1 (stereo not drawn) [Dipivefrin hydrochloride] | 0.303 | -0.643 | 1.75 | 0.0389 | 0.224 | 0.0222
CCN1CCN(C(=O)N[C@@H](C(=O)N[C@@H]2C(=O)N3C(C(=O)O)=C(CSc4nnnn4C)CS[C@H]23)c2ccc(O)cc2)C(=O)C1=O [Cefoperazone dihydrate] | -0.512 | -0.941 | -0.712 | -0.226 | -0.522 | -0.518
CCc1oc2ccccc2c1C(=O)c1cc(Br)c(O)c(Br)c1 [Benzbromarone] | -0.388 | -0.283 | -0.536 | -0.296 | -0.47 | -0.42
CN1CCN(C(c2ccccc2)c2ccc(Cl)cc2)CC1 (stereo not drawn) [Chlorcyclizine hydrochloride] | 1.56 | 0.74 | 1.78 | -0.254 | 1.24 | 0.687
COCC(=O)Nc1c(I)c(C(=O)NCC(O)CO)c(I)c(C(=O)N(C)CC(O)CO)c1I (stereo not drawn) [Iopromide] | -0.665 | -1.68 | -0.559 | -0.164 | -0.527 | -0.574
CCN(CC)CCOC(=O)C(Cc1cccc2ccccc12)CC1CCCO1 (stereo not drawn) [Nafronyl oxalate] | 1.69 | 2.05 | 1.62 | 0.888 | 1.25 | 1.15
CC[C@@H]1C(=O)OC[C@@H]1Cc1cncn1C [Pilocarpine nitrate] | -0.402 | -0.0375 | -0.715 | -0.63 | -0.502 | -0.573
CC(C)[N+](C)(CCOC(=O)C1c2ccccc2Oc2ccccc21)C(C)C [Propantheline bromide] | -0.352 | 0.315 | -0.217 | 0.064 | -0.366 | -0.177
CC(C)NC[C@@H](O)COc1ccc(CC(N)=O)cc1 [(R)-(+)-Atenolol] | -0.596 | -1.65 | -0.23 | -0.591 | -0.512 | -0.472
CCCNC(C)C(=O)Nc1ccccc1C (stereo not drawn) [Prilocaine hydrochloride] | -0.398 | -0.0706 | -0.685 | -0.312 | -0.467 | -0.406
Nc1nc2c(ncn2COC(CO)CO)c(=O)[nH]1 [Ganciclovir] | -0.282 | 0.382 | -0.0797 | 0.0803 | -0.332 | -0.411
CCCCN(CCCC)CCCOC(=O)c1ccc(N)cc1 [Butacaine] | 1.72 | 1.93 | -0.324 | -0.451 | 0.0505 | 0.307
COc1ccc(C(=O)c2ccccc2)c(O)c1 [Oxybenzone] | -0.5 | -0.722 | -0.24 | 0.387 | -0.525 | -0.452
CCCCc1cc2ccccc2c(OCCN(C)C)n1 [Dimethisoquin hydrochloride] | 2.89 | 2.04 | 2.32 | 0.247 | 2.27 | 0.845
COc1cc(NC(C)CCCN)c2ncccc2c1 (stereo not drawn) [Primaquine diphosphate] | -0.0886 | 0.528 | -0.291 | -0.377 | -0.187 | 0.116
CC1=Nc2ccc(Cl)cc2S(=O)(=O)N1 [Diazoxide] | -0.529 | -1.17 | -0.801 | -0.471 | -0.542 | -0.481
OCCOCCN1CCN(C2=Nc3ccccc3Sc3ccccc32)CC1 [Quetiapine] | -0.603 | 0.201 | -0.454 | -0.549 | -0.515 | -0.0994
CN1CCN(CCCN2c3ccccc3Sc3ccc(C(F)(F)F)cc32)CC1 [Trifluoperazine dihydrochloride] | 1.83 | -0.0806 | -0.826 | 0.153 | 2.06 | 3.01
C#C[C@]1(O)CC[C@H]2[C@@H]3CCC4=CCCC[C@@H]4[C@H]3CC[C@@]21C [Lynestrenol] | -0.602 | -1.13 | -1.14 | -0.677 | -0.563 | -0.697
